This note sets out measurements from PubChem BioAssay AID651622 (National Center for Advancing Translational Sciences (NCATS), 2012).

Values without a mark were called inactive.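 The calls were made as follows: active = inhibition of the USP46/UAF1 deubiquitinase of at least 60% at 114 µM in the gel test; inconclusive = inhibition from 30% up to under 60%; inactive = inhibition below 30%.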

Chain of Ubiquitin carboxyl-terminal hydrolase 46 (Homo sapiens) + WD repeat-containing protein 48 (Homo sapiens) (P62068 whole entry, looked up): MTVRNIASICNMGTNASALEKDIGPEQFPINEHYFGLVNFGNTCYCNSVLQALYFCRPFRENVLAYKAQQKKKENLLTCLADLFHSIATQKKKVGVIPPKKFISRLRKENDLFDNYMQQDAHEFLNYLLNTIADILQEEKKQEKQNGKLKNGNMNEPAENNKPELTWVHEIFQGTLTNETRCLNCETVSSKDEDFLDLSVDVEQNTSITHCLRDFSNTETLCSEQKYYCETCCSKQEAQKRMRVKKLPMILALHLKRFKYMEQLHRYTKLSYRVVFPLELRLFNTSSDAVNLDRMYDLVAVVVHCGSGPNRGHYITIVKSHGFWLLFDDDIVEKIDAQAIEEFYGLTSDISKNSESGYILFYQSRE
Chain of Ubiquitin carboxyl-terminal hydrolase 46 (Homo sapiens) + WD repeat-containing protein 48 (Homo sapiens) (Q8TAF3 whole entry, looked up): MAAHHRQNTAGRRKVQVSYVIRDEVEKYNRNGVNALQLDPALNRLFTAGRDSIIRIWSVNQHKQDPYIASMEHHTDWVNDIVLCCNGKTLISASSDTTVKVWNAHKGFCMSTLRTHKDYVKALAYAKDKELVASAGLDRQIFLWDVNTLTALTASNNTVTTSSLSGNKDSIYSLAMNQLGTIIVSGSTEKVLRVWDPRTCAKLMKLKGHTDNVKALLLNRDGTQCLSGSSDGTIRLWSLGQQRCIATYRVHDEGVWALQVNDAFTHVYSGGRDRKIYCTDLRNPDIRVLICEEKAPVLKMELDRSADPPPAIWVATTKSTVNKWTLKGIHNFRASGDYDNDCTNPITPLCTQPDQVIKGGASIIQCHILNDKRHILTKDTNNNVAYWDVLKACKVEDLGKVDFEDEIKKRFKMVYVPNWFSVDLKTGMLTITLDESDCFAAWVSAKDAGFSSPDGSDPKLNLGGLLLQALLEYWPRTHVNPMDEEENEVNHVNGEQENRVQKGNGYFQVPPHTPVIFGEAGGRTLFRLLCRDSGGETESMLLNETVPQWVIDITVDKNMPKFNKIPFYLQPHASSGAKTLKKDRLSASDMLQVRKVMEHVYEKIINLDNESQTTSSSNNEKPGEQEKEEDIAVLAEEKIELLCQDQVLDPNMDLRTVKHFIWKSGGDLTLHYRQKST

The target of the experiment is Ubiquitin carboxyl-terminal hydrolase 46 (Homo sapiens) + WD repeat-containing protein 48 (Homo sapiens) (UniProt P62068+Q8TAF3). Put plainly: Inhibitors of USP1/UAF1: SAR in USP46/UAF1 diubiquitin SDS-PAGE gel assay. The settings on record: USP46/UAF1 K63 diubiquitin cleavage; series mostly up to 114 µM; inhibition: at the top concentration. An excerpt:
Deubiquitinating enzymes (DUBs) are a class of enzymes that can cleave isopeptide bond formed between the C-terminal carboxylate of ubiquitin and a lysine side-chain amino group on the target protein. Among them, ubiquitin specific proteases (USPs) constitute the largest DUB family. Human USPs are emerging as promising targets for pharmacological intervention because of their connection to a number of human diseases, including prostate, colon and breast cancer (1, 2), pediatric acute lymphoblastic leukemia (3), and familial cylindromatosis (4). The advantage of inhibiting USPs lies in the potential specificity of therapeutic intervention that can lead to better efficacy and reduce nonspecific side effects. In a collaboration between the University of Delaware and the NIH Chemical Genomics Center, a high-throughput screen assay was developed to screen for USP1/UAF1 inhibitors (5). […]
The inhibition assay contains 100 nM USP46/UAF1, 2 microM K63 linked diubiquitin, and inhibitors at varied concentrations (0.08 microM - 114 microM). […] The intensity of the individual diubiquitin and monoubiquitin band was quantified using Quantity One 4.3.1 (Biorad, Hercules, CA). The percentage of the conversion was determined and used to calculate the reaction rate. […]
Consider `Cc1cnc(-c2ccccc2C(C)C)nc1NCc1ccc(-n2ccnn2)cc1`, for which the “inhibition” value was 9%.

The term inhibition denotes the drop in the measured response relative to a control, in per cent.
